“And” between values parts separate entries of the source, which are not always exact repeats. Identical values can stand only once. In all, about 310,000 compounds went through this assay and about 11,000 (3.5%) were called active. About 4% were inconclusive and are not listed. The call rests on the fitted dose curve; in most records, active means well fitted inhibition curve with a large enough effect; inconclusive means small, poorly fitted or top-dose-only effect, or another doubt; inactive means no such curve, though single readings can be large or run the other way. The entries come from a sample that favours actives as a whole. Where a structure was tested more than once in an assay, its records may differ in their call.
The molecules below were run against 4'-phosphopantetheinyl transferase ffp (Bacillus subtilis) (UniProt Q9F4F7) (assay: qHTS Assay for Inhibitors of Bacillus subtilis Sfp phosphopantetheinyl transferase (PPTase)). Conditions: Biochemical Sfp PPTase activity.
Description: Assay Submitter: Michael Burkart, University of California, San Diego
Screening Center PI: Austin, C.P.
Screening Center: NIH Chemical Genomics Center [NCGC]
The covalent attachment of a phosphopantetheinyl (4'-PP) arm to a variety of synthases and other proteins is a key posttranslational protein modification. The 4'-PP is installed on the proteins post-translationally from coenzyme A (CoA) on a conserved serine residue by action of phosphopantetheinyl transferase (PPTase) enzymes. Phosphopantetheinylation is essential for synthase activity, and removal of the PPTase gene precludes natural product synthesis in microorganisms, or in the case of fatty acid biosynthesis, renders the organism unviable. PPTase enzymes belong to a distinct structural superfamily. Within bacteria, these enzymes are grouped into two classes based upon primary structure, the AcpS-Type and Sfp-Type PPTases.
Sfp-type PPTases, corresponding to an activator of surfactin production in Bacillus subtilis, are responsible for modifying type I polyketide and nonribosomal peptide synthases of prokaryotes. Sfp-type PPTases are responsible for the activation of a variety of pathogen-associated virulence factors. Among these compounds are toxins such as mycolactone from Mycobacterium ulcerans, siderophores such as vibriobactin from Vibrio cholerae or mycobactin from Mycobacterium tuberculosis, as well as the mycolic acids which form the waxy cell wall of Mycobacteria. The biosyntheses of these natural products are considered attractive targets for drug design.
In search of small molecule Sfp-PPTase inhibitors, a fluorescence quenching assay was developed for detection of Bacillus subtilis Sfp-PPTase enzymatic activity in a miniaturized high-throughput format. The consensus ybbr acceptor peptide […] was N-terminally labeled with Black Hole Quencher-2 (BHQ-2) and used in combination with rhodamine-labeled coenzyme A as a co-substrate.
Inhibition of Sfp-PPTase was detected by recording the fluorescence intensity change over a 30-minute reaction period at a 525 nm excitation and 598 nm emission. Reagents were supplied by Michael Burkart and Timothy Foley, University of California at San Diego.
This BioAssay deposition is for validation of the developed Sfp-PPtase assay.
Assay Buffer: 50 mM Hepes-Na pH 7.6, 10 mM MgCl2, 0.01% Nonidet P-40, and 0.01% BSA.
3 uL of Sfp-PPTase enzyme (final concentration 15 nM) and 1 uL of substrate mixture (final concentration for rhodamine-CoA and BHQ-2-YbbR 5 uM and 12.5 uM, respectively) dispensed in columns 1, 2, 5 - 48. Columns 1 and 2 used to generate neutral control (uninhibited reaction)
Three uL of reagents, consisting of buffer (in columns 3 and 4 as negative control) and Sfp-PPTase (in columns 1, 2, 5 - 48) were dispensed into 1,536-well Greiner black solid bottom plate. Compounds (23 nL) were transferred via Kalypsys pintool equipped with 1,536-pin array. The plate was incubated for 15 min at room temperature, followed by the addition of 1 uL substrate to start the reaction. The plate was then centrifuged at 1000 rpm for 15 seconds, and the fluorescence intensity recorded on a ViewLux High-throughput CCD imager (Perkin-Elmer) using standard BODIPY optics (525 nm excitation and 598 nm emission). The plate was then incubated for 30 minutes, and a second read on the ViewLux was performed. The fluorescence intensity difference over the 30-minute period was used to calculate the respective reaction rate for each well.
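Further: the enzyme is Sfp with the accession as filed and its product quenches rhodamine fluorescence.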
Potency means the concentration at half of the fitted maximal effect.
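Wherever Largest response in the series, negative = inhibition is given: 0% = enzyme reaction without inhibitor and -100% = no enzyme wells.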

Potency, active:
Cc1cnc(CNc2ncncc2-c2ccccc2Cl)cn1 79.4 µM, Cc1ccc(C(=O)c2c(NC(=O)c3ccccc3)sc(C)c2C)cc1 28.2 µM, Cc1ccc(S/C(=N\S(=O)(=O)c2ccc(Cl)cc2)c2ccccc2)cc1 56.2 µM, Cc1cc(=O)[nH]c(N/N=C/c2ccc3c(c2)OCCO3)n1 56.2 µM, Cc1ccc(OCc2nnc(SC3CCc4ccccc4C3=O)n2C)cc1 (stereo not given) 25.1 µM, S=c1[nH]c(-c2cccs2)cn1-c1ccccc1 15.8 µM, Cc1cc(C)c(NC(=S)N2CCCC2C(=O)O)c(C)c1 (stereo not given) 35.5 µM, OCCN1CCN(C(=S)c2ccc(-c3ccccc3)cc2)CC1 7.08 µM, Cc1cc(C)nc(N/N=C/c2ccc([N+](=O)[O-])o2)n1 79.4 µM, Fc1ccc(OCc2nn3c(Cn4nnc5ccccc54)nnc3s2)cc1 15.8 µM, COc1ccccc1OCCNCC(O)COc1cccc2[nH]c3ccccc3c12 (stereo not given) 50.1 µM, O=C(CN1CCN(Cc2ccccc2)CC1)Nc1ccc(F)c(F)c1 56.2 µM, Cc1cccc(NC(=O)/C(=C\c2ccco2)NC(=O)c2ccccc2)c1 50.1 µM, Cc1cc(C)c2nc(N(CCN(C)C)C(=O)/C=C/c3cccs3)sc2c1 89.1 µM, CCOc1ccc2nc(N(CCN(C)C)C(=O)c3ccc4ccccc4c3)sc2c1 79.4 µM, CCC(CC)c1nnc(NC(=O)/C=C/c2ccco2)s1 56.2 µM, COc1cccc(/C(C)=N/Nc2ncc(Cl)cc2Cl)c1 56.2 µM, O=S(=O)(Nc1ccc2nc(-c3ccco3)[nH]c2c1)c1ccccc1 28.2 µM, COc1cc(NC(=S)N2CCCC(C)C2)c(OC)cc1Cl (stereo not given) 14.1 µM, O=C(Nc1ccc(S(=O)(=O)N2CCOCC2)cc1)c1ccc2ncsc2c1 50.1 µM

Largest response in the series, negative = inhibition, inactive:
CC[C@H](C)[C@H](NC(=O)[C@H](Cc1cnc[nH]1)NC(=O)[C@@H](N)CCC(=O)O)C(=O)N1CCC[C@H]1C(=O)N[C@@H](C)C(=O)O 3.28%, CCOC(=O)C1CCN(C(=O)C2CCCN(S(=O)(=O)c3ccc(OC)c(Cl)c3)C2)CC1 (stereo not given) 3.96%, COc1ccc(OCc2cc(C(=O)N3CCCC3)no2)c2ccccc12 -21.1%, O=C(O)c1c(NC(=O)N2CCCC2)sc2c1CCCC2 -9.57%, CCOC(=O)CSc1nc(C)c(Oc2ccc(Cl)cc2Cl)c(=O)[nH]1 11.2%, Cc1ccc(C)c(NC(=S)NNC(=O)c2csc(C)c2)c1 9.77%, Cc1cc(-c2cccs2)nc(-n2cccc2)n1 1.03%, Cc1ccc(NC(=O)c2cc(-c3ccccc3O)n[nH]2)cc1C 13.9%, Cc1ccc(CNC(=O)C(=O)c2cn(CC(=O)N3CCOCC3)c3ccccc23)cc1 6.58%, Cn1c(SCC(=O)N2CCCC2)nnc1-c1cccs1 5.11%, CCc1ccccc1N(CC(=O)NCC1CCCO1)C(=O)CCC(=O)Nc1nccs1 (stereo not given) 11.3%, O=C(O)c1ccc2c(c1)C(=O)N(NC(=O)c1ccc(O)cc1)C2=O 1.07%, COCn1c(C(O)c2ccccc2)cc2ccccc21 (stereo not given) 9.58%, COc1ccc(C2/C=C\CN(C(=O)c3ccc(C)cc3)C(Cc3ccccc3)C(=O)N2Cc2ccc(F)cc2)cc1 (stereo not given) -6.91%, CCN(CC)CCN1C(=O)C(=O)/C(=C(/O)c2ccccc2)C1c1ccccc1F (stereo not given) 4.16%, COc1cc(Cl)c(C)cc1NC(=O)CN1CCCCCC1 1.55%, COc1ccc(CCNC(=O)NS(=O)(=O)c2ccc(C)cc2)cc1OC 17.5%, CSc1sc(C(=O)NC(=O)NCc2cccnc2)c(C)c1-c1ccon1 9.79%, CC1(C)CC(=O)C=C(Nc2ccccc2)C1 25.1%, CC(NC(=O)COc1ccc(-c2ccccc2)cc1)C1CCCO1 (stereo not given) -4.17%, CC(C)c1ccc(NC(=O)Cn2ncc3ccccc32)cc1 13.4%, Oc1c(Cl)cc(Cl)cc1/C=N/c1ncn[nH]1 -2.74%, O=C(Cc1ccccc1)n1nc(-c2ccccc2)nc1NCc1ccco1 0.0328%, Cc1ccc2nc(N(CCN(C)C)C(=O)C3=COCCO3)sc2c1 5.53%, CCOc1ccc(N2C(=O)CN(c3cccc4ccccc34)C2=S)cc1 11.1%, COc1ccc(NC(=O)c2cc(-c3cc(OC)c(OC)c(OC)c3)nc3ccccc23)c(OC)c1 1.5%, N=c1c2c3c(sc2ncn1N)CCCC3 13.2%, O=C(NCc1ccccn1)c1cc(Br)ccc1Cl -2.95%, O=[N+]([O-])c1cccc(S(=O)(=O)NCc2ccccn2)c1 1.73%, CC1C(=O)Nc2ccccc2N1C(=O)c1c(F)cccc1F (stereo not given) 14.4%, Cc1ccc(OCC(=O)Nc2ccccc2C(=O)NC2CC2)cc1C -9.75%, CCC(CC)C(=O)Nc1c2c(nn1-c1ccc(C)cc1)CS(=O)(=O)C2 4.15%, Cc1ccc(NC(=O)CSc2nnc(-c3cnccn3)n2Cc2ccco2)cc1C -38.6%, CC(Nc1nc(C(F)(F)F)nc2ccccc12)c1cccs1 (stereo not given) 2.55%, C/C(=N/NC(=O)CSc1ccccn1)c1ccc([N+](=O)[O-])cc1 0.345%, NS(=O)(=O)c1cccc(NC(=O)CN2CCCc3ccccc32)c1 17%, O=C(Nc1cccc2ncccc12)C(Cl)(Cl)Cl 5.72%, COc1ccccc1OCCNCC(O)COc1cccc2[nH]c3ccccc3c12 (stereo not given) -10.5% and 8.7% and -18.4%, CCOC(=O)c1ccc(NC(=O)c2cccnc2)cc1 10.5%, O=c1[nH]c2c(c(=O)n1Cc1ccccc1)CCC2 4.99%, COc1ccccc1N1CCN(/N=C/c2ccc(O)cc2O)CC1 -7.55%, c1ccc2nc(C3=NCCN3)cnc2c1 2.82%, COc1cc(C(=O)N[C@@H](C)C(=O)NCc2ccco2)cc(OC)c1OC 8.28%, CC(=O)OC1C([N+]2(C)CCCCC2)C[C@H]2C3CC[C@H]4C[C@H](OC(C)=O)C([N+]5(C)CCCCC5)CC4(C)C3CCC12C (stereo not given in full) 11.5%, COc1ccccc1Oc1nc(-c2cccnc2)nc2ccccc12 -13.5%, Cc1ccc(NC(=O)CSc2nnc(CNC(=O)c3ccccc3F)o2)cc1Cl 12.4%, CC(=O)Nc1ccc(S(=O)(=O)N2CCC(NC(=O)c3ccccc3)CC2)cc1 22.8%, O=C(CCCn1c(SCC(=O)c2ccccc2)nc2ccccc2c1=O)NCC1CCCO1 (stereo not given) -21.1%, COc1cc(CNCc2ccc(OC)c3ccccc23)cc(OC)c1OC -22.2%, CC(=O)C1=C(C)NC(=O)NC1c1ccc2c(c1)OCO2 (stereo not given) 0.489%, O=[N+]([O-])c1ccc(O)c(/C=N/Nc2ccccc2[N+](=O)[O-])c1 -9.69%, O=C(c1cc(COc2ccc(F)cc2F)on1)N1CCOCC1 2.39%, CCOc1ccc(N(CC(=O)NCC2CCCO2)S(=O)(=O)c2ccc(C)cc2)cc1 (stereo not given) 9.58%, CC(=O)Nc1ccc(NC(=O)COc2ccc(-c3ccccc3)cc2)cc1 13.3%, Cc1ccc(-n2c(C)nnc2SCC(=O)NC2CC2)cc1 4.57%, O=C(NCCCO)c1cc2c([nH]c3ccccc32)c(-c2ccc(F)cc2)n1 -19.4%, CCOc1ccc(C(=O)Nc2ccc(CN3CCOCC3)cc2)cc1Cl 8.41%, Cc1cccc(C(=O)Nc2ccc(C(=O)N/N=C/c3cccc(C)n3)cc2)c1 -3.6%, C=CCOc1ccc(/C=C2\SC(=S)N(CCC(=O)O)C2=O)cc1 6.13%, O=C(N/N=C/c1c[nH]c2ccccc12)c1ccccc1O 16.9%, Cc1ccc(S(=O)(=O)CC(=O)NC(C)c2ccccc2)cc1 (stereo not given) 12.8%, Cc1cc(=O)[nH]c(SCC(N)=O)c1C#N -20.3%, CSc1nccc(NC(=O)c2ccc(C(C)(C)C)cc2)n1 -8.43%, O=S(=O)(c1cccc(Cn2nnc(-c3ccc(F)cc3)n2)c1)N1CCOCC1 3.33%, Cc1cc(C)c2c(-c3ccc(F)cc3)c(C#N)c(=O)n(C)c2n1 10.3%, NC(=O)C1CCCN(CC(=O)N2CCN(c3ccccc3)CC2)C1 (stereo not given) 19%, O=C(c1ccncc1)c1ccc([N+](=O)[O-])cc1 13.2%, O=C1CCC([N+](=O)[O-])C(c2ccccc2Br)N1 (stereo not given) 15.7%, Cc1cc(F)ccc1NC(=S)NCCc1ccccc1 0.31%, Cc1cccc(CNc2cc(-c3ccccc3Cl)ncn2)c1 20.2%, CCCC(=O)N(CCN1CCOCC1)c1nc2ccc(OCC)cc2s1 4.61%, Cc1ccc(N2CC(C(=O)NCCS(=O)(=O)N3CCN(c4ccccc4)CC3)CC2=O)cc1 (stereo not given) 5.68%, O=C(CSc1nnc(-c2cccnc2)n1Cc1ccco1)c1ccc(Cl)cc1 5.12%, Cc1ccc(Cc2cnc(NC(=O)/C(C#N)=C/c3ccc(-c4cccc([N+](=O)[O-])c4)o3)s2)cc1 3.34%, CC(C)(Oc1ccc(C2CC2(Cl)Cl)cc1)C(=O)O (stereo not given) 18%

From PubChem BioAssay AID1490 (National Center for Advancing Translational Sciences (NCATS), 2009)
